Reference: PubChem BioAssay (NCATS)
Inconclusive results are not listed. A number with no mark means an inactive call. Activity calls are given as the source filed them. Calls follow the shape of the dose curve; as a rule, active = well fitted cell-killing curve with a large enough effect; inconclusive = small, poorly fitted or top-dose-only effect, or effect the other way; inactive = no such curve, though single readings can be large or run the other way.

Columns and labels:
[1] = Viability qHTS for spleen associated tyrosine kinase inhibitor (SYKi) naive MV4-11 cells (AID 1963823); also: nearly all actives have a fitted effect of over 40% in size
Method in brief: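 SYK inhibitor-naive MV4-11 cells, 500 per well, exposed to compounds for 72 hr at 37 C, 5% CO2. Viability read as CellTiter-Glo luminescence after 10 min at room temperature.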

[2] = Viability qHTS for spleen associated tyrosine kinase inhibitor (SYKi) drug resistant MV4-11 cells (AID 1963824); also: nearly all actives have a fitted effect of over 35% in size
Method in brief: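 SYK-inhibitor-resistant MV4-11 AML cells were seeded at 500 per well onto compound and cultured 72 hours (37 °C, 5% CO2). CellTiter-Glo was then added, and after 10 min at room temperature, luminescence gave viability.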
Potency is read from the fitted curve at half-maximal effect.

SMILES	Potency [1]	Potency [2]	viability (% of control) [1]	viability, % of control [2]
CSCC[C@H](NC(=O)[C@H](CCSC)NC(=O)CNC(=O)[C@H](Cc1ccc(O)cc1)NC(=O)[C@H](Cc1ccccc1)NC(=O)[C@H](CCCN=C(N)N)NC(=O)[C@H](CC(=O)O)NC(=O)[C@@H]1CCCN1C(=O)[C@H](CC(=O)O)NC(=O)[C@@H]1CCCN1C(=O)[C@@H]1CCCN1C(=O)[C@@H](N)CC(=O)O)C(N)=O	inactive	inactive	–	–
CCCc1c(C(C)C)nc(C(C)C)c([C@@H](C)O)c1-c1ccc(F)cc1O	9.2 µM (active)	8.2 µM (active)	–	–
Cc1cc(NC(=O)c2cccc(NC(=O)/C=C/CN(C)C)c2)ccc1Nc1nccc(-c2cccnc2)n1	2.06 µM (active)	2.31 µM (active)	–	–
CC(=O)O[C@@H]1[C@@H](OC(=O)/C=C/c2ccccc2)[C@@H](OC(C)=O)[C@H](O[C@H]2[C@@H]3C=CO[C@@H](O[C@@H]4O[C@H](CO)[C@@H](O)[C@H](O)[C@H]4O)[C@@H]3[C@@]3(CO)O[C@@H]23)O[C@H]1C	inactive	inactive	–	–
N#C/C(=C1/Nc2ccccc2S1)c1ccnc(OCc2ccc(CN3CCOCC3)cc2)n1	10.5 µM (active)	8.33 µM (active)	–	–
CC(=O)N[C@@H](Cc1c[nH]c2ccccc12)C(=O)N[C@@H](CCC(=O)O)C(=O)N[C@@H](Cc1cnc[nH]1)C(=O)N[C@@H](CC(=O)O)C(=O)Nc1ccc2c(C(F)(F)F)cc(=O)oc2c1	inactive	inactive	–	–
COc1cc2c(cc1O)CC[C@H]1[C@@H]2CC[C@]2(C)[C@H](O)CC[C@@H]12	0.58 µM (active)	0.731 µM (active)	–	–
C[C@]1(OC(=O)/C=C/c2ccccc2)C[C@@H](O)[C@]2(O)C=CO[C@@H](O[C@@H]3O[C@H](CO)[C@@H](O)[C@H](O)[C@H]3O)[C@@H]21	inactive	inactive	–	–
COC(=O)C1=COC(OC2OC(CO)C(O)C(O)C2O)C2C(COC(=O)/C=C/c3ccc(O)c(O)c3)C(O)C(O)C12 (stereo unspecified)	inactive	inactive	–	–
CS(=O)(=O)c1ccc([C@@H](CC2CCCC2)C(=O)Nc2nccs2)cc1	8.33 µM (active)	7.42 µM (active)	–	–
CC(C)=CCC[C@@](C)(O)[C@H]1CC[C@]2(C)[C@@H]1[C@H](O)CC1[C@@]3(C)CC[C@H](O[C@@H]4O[C@H](CO)[C@@H](O)[C@H](O)[C@H]4O[C@@H]4O[C@H](CO)[C@@H](O)[C@H](O)[C@H]4O)C(C)(C)[C@@H]3CC[C@]12C (stereo partly specified)	inactive	inactive	–	–
C[C@]12CC[C@@H]3c4ccc(O[C@@H]5O[C@H](C(=O)O)[C@@H](O)[C@H](O)[C@H]5O)cc4CC[C@H]3[C@@H]1CCC2=O	inactive	inactive	–	–
Cc1cc(C(=O)Nc2nc3cccc(Cl)c3n2C2CCCCN(C(=O)/C=C/CN(C)C)C2)ccn1 (stereo unspecified)	5.17 µM (active)	8.2 µM (active)	–	–
Nc1nonc1-c1nc2cnccc2n1C1CCCCC1	0.517 µM (active)	0.731 µM (active)	–	–
C=CC(=O)N1CCCC(n2nc(-c3ccc(Oc4ccccc4)cc3)c3c(N)ncnc32)C1 (stereo unspecified)	0.58 µM (active)	1.16 µM (active)	–	–
C[C@@H]1O[C@@H](O[C@H]2[C@H](OC(=O)[C@]34CCC(C)(C)C[C@H]3C3=CCC5[C@@]6(C)C[C@H](O)[C@H](O[C@@H]7O[C@H](CO)[C@@H](O)[C@H](O)[C@H]7O)[C@@](C)(CO)C6[C@H](O)C[C@@]5(C)[C@]3(C)CC4)OC[C@H](O)[C@@H]2O)[C@H](O)[C@H](O)[C@H]1O[C@@H]1OC[C@@H](O)[C@H](O[C@@H]2OC[C@](O)(CO)[C@H]2O)[C@H]1O (stereo partly specified)	–	–	85.2% [at 9.25 µM]	102% [at 9.25 µM]
C[C@H]1CC(=O)Nc2cccc(-c3cnn(C(C)(C)C)c3)c2N1	inactive	inactive	–	–
CC(=O)c1ccc(O[C@@H]2O[C@H](CO[C@@H]3OC[C@@H](O)[C@H](O)[C@H]3O)[C@@H](O)[C@H](O)[C@H]2O)cc1	inactive	inactive	–	–
O=c1ccc2ccc(OCCCCN3CCN(c4cccc5sccc45)CC3)cc2[nH]1	10.3 µM (active)	7.31 µM (active)	–	–
c1cc(CN2CCCCC2)cc(OCCCNc2nc3ccccc3s2)c1	15 µM (active)	21.1 µM (active)	–	–
COC(=O)[C@H](Cc1ccc([N+](=O)[O-])cc1)NC(=O)c1cccc2ccccc12	5.8 µM (active)	4.11 µM (active)	–	–
O=C(OC[C@H]1O[C@H](O[C@]2(CO)O[C@H](CO)[C@@H](O)[C@@H]2O)[C@H](O)[C@@H](O)[C@@H]1O)c1ccc(O)cc1	inactive	inactive	–	–
C=Cc1ccc(O[C@@H]2O[C@H](CO[C@@H]3O[C@@H](C)[C@H](O)[C@@H](O)[C@H]3O)[C@@H](O)[C@H](O)[C@H]2O)cc1	inactive	inactive	–	–
CCC(C)/C=C(C)/C=C/C1=CC2=C(Cl)C(=O)C(C)(OC(C)=O)C(=O)C2(O)C(OC)O1 (stereo unspecified)	11.2 µM (active)	7.96 µM (active)	–	–

SMILES	Potency [1]	Potency [2]	viability (% of control) [1]	viability, % of control [2]
C=CC(C)(C)C12C=C(OC)C(=O)N3C(C(C)C)C(=O)NC31N(OC)c1ccccc12 (stereo unspecified)	inactive	7.09 µM (active)	–	–
OCC(Cc1ccccc1)Nc1nc(Oc2ccc3c(c2)CCC3)nc2c1ncn2Cc1ccc(-c2ccccc2)cc1 (stereo unspecified)	18.4 µM (active)	7.31 µM (active)	–	–
CC1CCC2(NC1)OC1C(=O)C3C4CCC5CC(O[C@@H]6O[C@H](CO)[C@@H](O)[C@H](O)[C@H]6O[C@@H]6O[C@@H](C)[C@H](O)[C@@H](O)[C@H]6O)CCC5(C)C4CCC3(C)C1C2C (stereo partly specified)	inactive	inactive	–	–
C[C@@H]1O[C@@H](O[C@@H]2[C@@H](O)[C@@H](O)[C@H](O[C@@H]3[C@@H](O)[C@@H](O[C@]4(CO)O[C@H](CO)[C@@H](O)[C@@H]4OC(=O)/C=C/c4ccc(O)cc4)O[C@H](CO)[C@H]3OC(=O)/C=C/c3ccc(O)cc3)O[C@H]2C)[C@H](O)[C@H](O)[C@H]1O	–	–	81.6% [at 9.25 µM]	117% [at 9.25 µM]
CC1=CC2=C(C)C(=O)C(C)(O)C(O)C2CO1 (stereo unspecified)	inactive	inactive	–	–
C=C1C(=O)O[C@@H]2/C=C(\CO)CC/C=C(/C=O)C[C@H](O)[C@@H]12	4.11 µM (active)	3.26 µM (active)	–	–
CC12CCC3c4ccc(O)cc4CCC3C1CC(OC1OC(C(=O)O)C(O)C(O)C1O)C2O (stereo unspecified)	inactive	inactive	–	–
CNc1ccc([N+](=O)[O-])c(Nc2ccc3[nH]ncc3c2)n1	2.59 µM (active)	5.8 µM (active)	–	–
CC12CC34C=CC(=O)C(C)(CCC(=O)O)C3C(CC1C4)O2 (stereo unspecified)	inactive	inactive	–	–
CC(=O)O[C@H]1C[C@@H](O)C(C)(C)C2C[C@@H](OC(C)=O)[C@@]3(C)C4=CCC(C(CO)CC(O)C5OC5(C)C)[C@]4(C)CCC3[C@]21C (stereo partly specified)	inactive	inactive	–	–
O=S(=O)(NCc1cccc2ccccc12)c1cc(Cl)c(Oc2cccc(N3CCNCC3)c2)s1	2.59 µM (active)	4.61 µM (active)	–	–
Cc1cn(C[C@H](N)C(=O)O)c(=O)n(Cc2ccsc2C(=O)O)c1=O	inactive	inactive	–	–
CC1(C)CCC[C@@]2(C)[C@H]1[C@H](O)C=C(CO)[C@]2(O)CO	inactive	inactive	–	–
COc1cc(C2Oc3c(OC)cc(/C=C/C(=O)OC[C@H]4O[C@@H](OC(C)(C)C(=O)O)[C@H](O)[C@@H](O)[C@@H]4O)cc3C2CO)ccc1O (stereo partly specified)	inactive	inactive	–	–
COC(=O)C(Cc1ccc(OCCn2c(=O)sc3cc(C(=O)c4ccccc4)ccc32)cc1)C(=O)OC	23.1 µM (active)	18.4 µM (active)	–	–
CC1=C(C)C(=O)OC(C(C)C2CCC3C4CC=C5CC(OC6OC(COC7OC(CO)C(O)C(O)C7O)C(O)C(O)C6O)CC(O)C5(C)C4CCC23C)C1 (stereo unspecified)	inactive	inactive	–	–
C=CC(C)(O)CC/C=C(\C)C(=O)OCC1OC(OC2CCC3(C)C(CCC4(C)C3CC=C3C5CC(C)(C)C(O)CC5(C(=O)O)CCC34C)C2(C)C)C(O)C(OC2OC(CO)C(O)C(OC3OC(CO)C(O)C(OC4OC(COC5OC(CO)C(O)C(O)C5O)C(O)C(O)C4O)C3O)C2O)C1O (stereo unspecified)	–	–	99.5% [at 9.25 µM]	108% [at 9.25 µM]
COc1ccc(CC2C(=O)NC(C)C(=O)N(C)C3Cc4ccc(cc4)Oc4cc(ccc4OC4OC(CO)C(O)C(O)C4O)CC(C(=O)NC(C)C(=O)NC(C)C(=O)N2C)N(C)C3=O)cc1 (stereo unspecified)	0.0155 µM (active)	0.0098 µM (active)	–	–
O=S(c1cc(Cl)cc(Cl)c1O)c1cc(Cl)cc(Cl)c1O	inactive	inactive	–	–
Cc1csc2c(N[C@@H](C)CN3CCN(S(=O)(=O)c4ccc(Cl)c(Cl)c4)CC3)ncnc12	0.259 µM (active)	0.231 µM (active)	–	–
C=C1CC[C@]2(C(=O)O[C@@H]3O[C@H](CO)[C@@H](O)[C@H](O)[C@H]3O)CC[C@]3(C)C(=CCC4[C@@]5(C)C[C@H](O)[C@@H](O[C@@H]6O[C@H](C(=O)O)[C@@H](O)[C@H](O)[C@H]6O)[C@](C)(C=O)C5CC[C@]43C)C2C1 (stereo partly specified)	–	–	68.2% [at 9.25 µM]	87.9% [at 9.25 µM]
COC(=O)c1ccccc1O[C@@H]1O[C@H](CO)[C@@H](O)[C@H](O)[C@H]1O[C@@H]1O[C@@H](C)[C@H](O)[C@@H](O)[C@H]1O	inactive	inactive	–	–
O=C(Nc1cccc(C(F)(F)F)c1)c1ccccc1NCc1ccncc1	8.2 µM (active)	9.2 µM (active)	–	–
COC(=O)C1=CO[C@@H](O[C@@H]2O[C@H](CO)[C@@H](O)[C@H](O)[C@H]2O)[C@H]2[C@@H]1C=C[C@]21C=C([C@H](C)OC(=O)/C=C/c2ccc(O[C@@H]3O[C@H](CO)[C@@H](O)[C@H](O)[C@H]3O)cc2)C(=O)O1	inactive	inactive	–	–
